For assay [1], the target named is Androgen receptor (Homo sapiens) (UniProt P10275). The assay is described as follows: qHTS assay for small molecule agonists of androgen receptor signaling (AID 588515; active means well fitted curve in the direction sought with a large enough effect in the signal ratio, with a control signal flat; the % refers to the signal ratio; further: on the % scale 0 is the no-effect control and ±100 the full control effect). Conditions: AR-UAS-bla HEK293, beta-lactamase ratio, agonist 16 h; active compounds read high. A digest of the protocol:
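EC50 and efficacy came from Hill fits of titrations (up to 92 uM) normalized to 30 nM R1881 as 100% and DMSO as 0%. Compound exposure was 16 h at 37 C on AR-UAS-bla HEK293 cells, with a 405/460/530 nm CCF4 fluorescence read.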
In general terms: Quantitative high-throughput screening tests each substance at several concentrations.

The target is the same in assay [2]. Briefly: qHTS assay for small molecule antagonists of androgen receptor signaling (AID 588516; active means well fitted curve in the direction sought with a large enough effect in the signal ratio, with a control signal flat, not every such curve was filed as active; the % refers to the signal ratio; further: on the % scale 0 is the no-effect control and ±100 the full control effect). Conditions: AR-UAS-bla HEK293, beta-lactamase ratio, antagonist mode, 16 h; series mostly up to 76.8 µM. In outline:
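Cells were plated and incubated 5 h, compounds added in titration, then R1881 (10 nM final) as agonist. After 16 h at 37 C, CCF4 substrate was loaded for 2 h at room temperature and fluorescence measured.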

Assay [3] deals with Peroxisome proliferator-activated receptor alpha (Homo sapiens) (UniProt Q07869). The assay is described as follows: qHTS assay for small molecule agonists of the peroxisome proliferator-activated receptor alpha (PPARalpha) signaling pathway (AID 651778). Further: % of control where 0% means no effect. The following applies: PathHunter PPARalpha complementation, chemiluminescence, 6 h; max response: active compounds read high. A digest of the protocol:
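Chemiluminescence from complemented enzyme reported PPARalpha activation in cells after 6 hr of compound treatment at 37 C. The detection reagent was incubated for 60 min at room temperature, and compounds were scored as agonists.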

The nature of assay [4]: qHTS assay for cell viability of HEK293 cells (AID 743288). Further: on the % scale 0 is the no-effect control and ±100 the full control effect; nearly all actives have a fitted effect of over 50% in size. The following applies: ATP luminescence (CellTiter-Glo), 18 h; max response: active compounds read low. In outline: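 HEK293 parental, 2,000 cells/well; ≥5 h pre-incubation 37 C; pintool compound addition; 18 h, 37 C; CellTiter-Glo 30 min RT; luminescence read.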
Assay [5] can be described thus: Confirmation and Secondary Assay for Modulators of Hemoglobin Beta Chain Splicing at IVS2 654 locus (AID 910).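 Further: HeLa cells stably carrying EGFP split by mutant beta-globin IVS2-654 intron; per-well total GFP intensity by laser scanning cytometry after 2-day treatment; % of control where 0% means no effect.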 Conditions: HeLa EGFP-654 splicing reporter, GFP fluorescence, 48 h; series mostly up to 46.1 µM. A digest of the protocol: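 Readout: per-well total peak green fluorescence (488 nm ex, 500–520 nm em) from objects 5–250 µm, reflecting correct splicing of an EGFP-654 reporter. Compounds were applied for 2 days at 37 °C to overnight-plated HeLa EGFP-654 cells; controls were DMSO and 500 nM IVS2-654 PNA.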

Assay [6] is described as follows: Confirmation and Secondary Assay for Modulators of Hemoglobin Beta Chain Splicing at IVS2 705 locus (AID 930).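 Further: GFP fluorescence per well restored by corrected splicing of the IVS2-705 intron in EGFP; % of control where 0% means no effect.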 Conditions: HeLa EGFP-705 splicing reporter, GFP fluorescence, 48 h; series mostly up to 46.1 µM. A digest of the protocol: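 Secondary splice-site specificity test uses HeLa expressing CMV-driven EGFP interrupted by IVS2-705; cells were treated 2 days at 37C with 500 nM antisense PNA as positive control.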

The nature of assay [7]: qHTS Assay for Identifying Gametocytocidal Compounds (AID 743244). Further: potency means the concentration at half of the fitted maximal effect.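 On max response: on the % scale 0 is the no-effect control and ±100 the full control effect; actives lower the fluorescent signal which means gametocytes are killed.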 Conditions: P. falciparum 3D7 stage III-V gametocytes, alamarBlue, 72 h; max response: active compounds read low. A digest of the protocol:
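Compounds are pinned into medium, gametocytes (stage III–V, 3D7, 20,000 cells/well) added, and plates held 72 h at 37 °C in 5% CO2. AlamarBlue follows for 24 h before fluorescence reading.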

The target of assay [8] is Cytochrome P450 1A2 (Homo sapiens) (UniProt P05177). The assay is described as follows: p450-cyp1a2 (AID 410; calls by dose curve; further: potency means the concentration at half of the fitted maximal effect). Conditions: recombinant CYP1A2, luciferin-ME demethylation, luminescence; series mostly up to 57 µM. In outline:
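Luminescent readout of luciferin formed from Luciferin-ME by human CYP1A2; data normalized against complete inhibition by 57 uM furafylline. Enzyme 20nM, substrate 100uM at Km, 100mM KPO4 buffer, 60 min reaction at room temperature.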

In assay [9] the target is Glucocorticoid receptor (Homo sapiens) (UniProt P04150). Briefly: GR-GFP Redistribution (AID 450;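 active means compounds whose dose series gives a full or clear partial fitted curve of increased nuclear translocation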; further: potency means the concentration at half of the fitted maximal effect). The following applies: U2OS GR-GFP nuclear translocation, laser cytometry, 2 h.
Assay [10] shares this target. Briefly: GR-EFC Redistribution (AID 451; calls by dose curve; further: potency means the concentration at half of the fitted maximal effect). The following applies: CHO-K1 GR-EFC translocation, beta-gal luminescence, 2 h. In outline: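 Translocation of GR-ED fusion to nuclear EA restores b-gal, read by luminescence after 1 h room-temperature detection. Engineered CHO-K1 biosensor cells, 1,000/well, exposed 2 h at 37 C to titrations up to 46 uM final.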
The target in assay [11] is Cytochrome P450 3A4 (Homo sapiens) (UniProt P08684). Briefly: qHTS Assay for Activators of Cytochrome P450 3A4 (AID 885). Further: nearly all actives have a fitted effect of over 65% in size. The following applies: recombinant CYP3A4, Luciferin-PPXE luminescence, 60 min; series mostly up to 57.1 µM. In outline:
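Signal was normalized against complete inhibition by 57 uM ketoconazole. The reaction used 20nM CYP3A4 with 25uM Luciferin-PPXE, 10-min compound preincubation and a 60-min NADPH-supported step at RT.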

Assay [12] deals with Cytochrome P450 2D6 (Homo sapiens) (UniProt P10635). The assay is described as follows: qHTS Assay for Inhibitors and Substrates of Cytochrome P450 2D6 (AID 891). Further: nearly all actives have a fitted effect of over 60% in size. Further: potency means the concentration at half of the fitted maximal effect. Conditions: recombinant CYP2D6, luciferin-ME EGE luminescence; series mostly up to 57.1 µM. In outline:
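Human CYP2D6 (5 nM) with 30 uM Luciferin-ME EGE (at Km) in 100 mM KPO4, compound preincubated 10 min, then NADPH regeneration system for 60 min at room temperature. Luciferin read by luminescence; normalized to 1.43 uM quinidine.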

The target of assay [13] is DNA dC->dU-editing enzyme APOBEC-3G (Homo sapiens) (UniProt Q9HC16). The assay is described as follows: qHTS for inhibitors of Vif-A3G interactions: Validation (AID 588379). Further: 0% is about no effect. Conditions: Vif-A3G protein interaction assay; series mostly up to 46.1 µM. In outline:
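HeLa cells stably expressing Vif and A3G-eYFP, 700 cells/well, incubated overnight at 37 deg C, then exposed to compound overnight at 37 deg C. Inhibition of Vif-mediated degradation read as increased yellow fluorescence (Ex 488/Em 500-530) by laser-scanning cytometry.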

The target of assay [14] is Thyroid hormone receptor beta (Homo sapiens) (UniProt P10828). Briefly: qHTS assay for small molecule agonists of thyroid hormone receptor beta signaling (AID 588545; calls by dose curve). The following applies: TR-UAS-bla GripTite HEK 293, beta-lactamase ratio, agonist mode, 18 h, percent of T3 response, DMSO as zero; series mostly up to 76.7 µM. In outline: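 Cells (2500/well) were seeded, incubated 4 hrs at 37 C, dosed with a compound series, incubated 18 hrs, loaded with CCF4 dye for 2 hrs at RT, then read for fluorescence. Data were scaled between DMSO (0%) and 10 nM T3 (100%).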

The nature of assay [15]: Cell Viability - LYMP2-001 (AID 921).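 Further: 0% = DMSO only and full inhibition = tetraoctylammonium bromide control wells; nearly all actives have a fitted effect of over 70% in size.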 The following applies: LYMP2-001 lymphoblastoid cell viability; series mostly up to 92.2 µM. In outline: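 Steps: seed 2500 lymphoblastoid cells/well; 5 hr, 37 C; add compound; 24 hr, 37 C; CellTiter-Glo reagent, 30 min room temperature; read luminescence. Concentration-response modeled by Hill equation for AC50.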
Assay [16] in a line: qHTS assay to identify small molecules that stimulate interleukin-8 (IL-8) secretion (AID 651758; active means well fitted activation curve with a large enough effect in the signal ratio; the % refers to the signal ratio; further: potency means the concentration at half of the fitted maximal effect; on activation: 0% is about no effect). The following applies: HTRF ratio (665/615); series mostly up to 92.2 µM. In outline: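 Secreted IL-8 measured by TR-FRET sandwich (cryptate and XL665 antibodies) from THP-1 cells exposed to compound overnight (16 hrs, 37 C).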
The target in assay [17] is Nuclear receptor ROR-gamma (Homo sapiens) (UniProt P51449). Briefly: qHTS assay for small molecule antagonists of the retinoid-related orphan receptor gamma (ROR-gamma) signaling pathway (AID 651802).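 Further: CHO cells with doxycycline-induced ROR-gamma expression; luciferase reporter luminescence driven by ROR response element; on the % scale 0 is the no-effect control and ±100 the full control effect; nearly all actives have a fitted effect of over 60% in size.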 The following applies: ROR-gamma antagonist cell reporter assay; series mostly up to 92.2 µM. A digest of the protocol: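 CHO, TET-inducible ROR + RORE-LUC reporter, 1536-well qHTS. Compound pinned, doxycycline added, 16hr 37C/5% CO2. ONE-Glo, 30 min RT, luminescence; signal drop scored as antagonism.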

Assay [18] is described as follows: Cell Viability - LYMP2-014 (AID 983).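 Further: plate controls were DMSO only for no effect and 92 µM tetraoctylammonium bromide for full effect; nearly all actives have a fitted effect of over 50% in size.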 Conditions: LYMP2-014 lymphoblastoid cells, viability qHTS; series mostly up to 92.2 µM. A digest of the protocol:
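Luminescent ATP signal (CellTiter-Glo, 30 min at room temperature) serves as the viability read-out after 24 hr compound exposure at 37 C. Cells were seeded at 2500 per well and settled 5 hr beforehand.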

Assay [19] addresses Bile acid receptor (Homo sapiens) (UniProt Q96RI1). The assay is described as follows: qHTS assay for small molecule antagonists of farnesoid X receptor signaling (AID 588526; calls by dose curve; further: on the % scale 0 is the no-effect control and ±100 the full control effect). The following applies: HEK293T FXR-UAS-bla, beta-lactamase ratio, antagonist mode; series mostly up to 76.7 µM. In outline: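 Beta-lactamase reporter antagonist mode: HEK293T FXR-UAS-bla cells, titrated compound, CDCA stimulation, 16 h 37 C, CCF4 dye 2 h RT. Data normalized to CDCA 50 uM and DMSO; Hill-fit IC50.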

Assay [20] is described as follows: qHTS assay for small molecule disruptors of the mitochondrial membrane potential - 5 hr assay (AID 651755; calls by dose curve; further: on the % scale 0 is the no-effect control and ±100 the full control effect; nearly all actives have a fitted effect of over 40% in size). Conditions: JC-1-type ratio dye; series mostly up to 92.2 µM. A digest of the protocol: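 HepG2, 2,000 cells/well, overnight attach; cpd or DMSO 5 hr, 37C/5% CO2; Mito-MPS 30 min 37C; fluor 490/535 + 540/590 nm.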

Several values for one entry are separate records, joined by “and”; a condition that tells them apart may be missing. Identical values can stand only once. Values without a mark were called inactive. Records with an inconclusive call do not appear. Activity calls are given as the source filed them. Unless noted, the call rests on the fitted dose curve; in most records, active means well fitted curve in the direction sought with a large enough effect; inconclusive means small, poorly fitted or top-dose-only effect, or another doubt; inactive means no such curve, though single readings can be large; an effect the other way counts as inactive or inconclusive. Bridge positions count the residues as written; N and C are the ends. Square brackets hold non-standard residues; d marks the D form. Peptide text beside a SMILES is read from it. * marks the point of attachment. Octanoyl(6-Me) = CCC(C)CCCCC(=O)*; Dab = NCC[CH](N)C(=O)O

Chain of Peroxisome proliferator-activated receptor alpha (Homo sapiens) (Q07869 whole entry, looked up): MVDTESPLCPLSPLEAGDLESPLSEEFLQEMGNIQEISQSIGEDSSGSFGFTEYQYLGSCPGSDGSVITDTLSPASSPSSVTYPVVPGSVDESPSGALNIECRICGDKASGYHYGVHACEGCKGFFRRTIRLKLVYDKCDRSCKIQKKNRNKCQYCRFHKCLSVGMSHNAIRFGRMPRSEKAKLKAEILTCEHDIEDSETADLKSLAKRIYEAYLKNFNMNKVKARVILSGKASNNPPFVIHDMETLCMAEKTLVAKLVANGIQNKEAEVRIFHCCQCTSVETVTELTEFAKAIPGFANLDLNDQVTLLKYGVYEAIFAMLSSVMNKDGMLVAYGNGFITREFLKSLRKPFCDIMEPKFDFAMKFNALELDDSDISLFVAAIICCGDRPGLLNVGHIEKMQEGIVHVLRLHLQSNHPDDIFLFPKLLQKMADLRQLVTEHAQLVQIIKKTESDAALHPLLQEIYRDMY
Chain of Androgen receptor (Homo sapiens) (P10275 whole entry, looked up): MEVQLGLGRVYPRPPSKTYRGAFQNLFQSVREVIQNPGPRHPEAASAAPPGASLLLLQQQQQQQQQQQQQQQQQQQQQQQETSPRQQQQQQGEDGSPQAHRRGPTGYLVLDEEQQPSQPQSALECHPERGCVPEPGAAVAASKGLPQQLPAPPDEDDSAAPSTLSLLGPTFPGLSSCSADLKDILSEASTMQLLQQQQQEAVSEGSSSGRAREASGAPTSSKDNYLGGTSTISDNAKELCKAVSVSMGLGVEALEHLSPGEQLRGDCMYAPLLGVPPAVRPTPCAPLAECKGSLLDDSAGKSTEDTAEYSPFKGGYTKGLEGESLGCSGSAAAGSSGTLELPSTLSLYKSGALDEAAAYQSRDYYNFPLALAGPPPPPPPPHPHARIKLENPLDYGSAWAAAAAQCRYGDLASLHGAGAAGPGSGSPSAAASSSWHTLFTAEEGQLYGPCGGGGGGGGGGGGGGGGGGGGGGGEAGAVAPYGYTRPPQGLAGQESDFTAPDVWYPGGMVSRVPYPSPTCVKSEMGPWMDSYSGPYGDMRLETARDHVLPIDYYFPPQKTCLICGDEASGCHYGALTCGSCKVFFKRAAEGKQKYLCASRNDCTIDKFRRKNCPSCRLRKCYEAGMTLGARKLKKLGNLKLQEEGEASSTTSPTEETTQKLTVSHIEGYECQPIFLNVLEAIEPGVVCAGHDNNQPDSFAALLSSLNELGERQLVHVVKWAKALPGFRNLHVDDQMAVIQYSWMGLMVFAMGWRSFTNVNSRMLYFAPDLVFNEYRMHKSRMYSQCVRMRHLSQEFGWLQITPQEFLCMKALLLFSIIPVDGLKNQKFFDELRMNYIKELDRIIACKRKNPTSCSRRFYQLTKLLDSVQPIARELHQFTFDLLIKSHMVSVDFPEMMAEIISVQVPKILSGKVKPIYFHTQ
Chain of Thyroid hormone receptor beta (Homo sapiens) (P10828 whole entry, looked up): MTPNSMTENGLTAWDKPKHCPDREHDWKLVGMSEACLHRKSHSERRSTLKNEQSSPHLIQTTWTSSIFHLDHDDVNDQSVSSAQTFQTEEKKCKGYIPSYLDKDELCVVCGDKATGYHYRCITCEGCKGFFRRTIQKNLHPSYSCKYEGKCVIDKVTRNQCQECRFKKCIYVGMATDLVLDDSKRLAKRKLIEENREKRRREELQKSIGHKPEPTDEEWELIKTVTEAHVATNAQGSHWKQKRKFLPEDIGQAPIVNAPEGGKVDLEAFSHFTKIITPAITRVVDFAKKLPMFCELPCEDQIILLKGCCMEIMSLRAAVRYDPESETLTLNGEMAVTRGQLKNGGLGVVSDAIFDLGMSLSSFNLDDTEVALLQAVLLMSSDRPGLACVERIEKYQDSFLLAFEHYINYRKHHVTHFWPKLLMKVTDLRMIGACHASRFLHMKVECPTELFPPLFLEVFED
Chain of Nuclear receptor ROR-gamma (Homo sapiens) (P51449 whole entry, looked up): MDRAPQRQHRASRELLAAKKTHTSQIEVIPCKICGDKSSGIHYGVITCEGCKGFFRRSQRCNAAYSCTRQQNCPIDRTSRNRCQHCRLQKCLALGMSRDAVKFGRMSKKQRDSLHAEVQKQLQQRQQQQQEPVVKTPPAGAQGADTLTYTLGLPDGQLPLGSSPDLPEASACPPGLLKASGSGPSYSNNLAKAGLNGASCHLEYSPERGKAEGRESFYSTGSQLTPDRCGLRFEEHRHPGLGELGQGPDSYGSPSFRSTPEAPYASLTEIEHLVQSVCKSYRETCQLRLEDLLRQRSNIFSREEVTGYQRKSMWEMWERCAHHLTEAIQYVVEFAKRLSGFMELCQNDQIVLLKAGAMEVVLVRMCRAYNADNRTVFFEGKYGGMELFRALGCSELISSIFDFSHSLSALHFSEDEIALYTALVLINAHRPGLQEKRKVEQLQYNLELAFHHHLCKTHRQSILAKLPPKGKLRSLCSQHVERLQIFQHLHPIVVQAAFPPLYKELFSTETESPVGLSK
Chain of Cytochrome P450 3A4 (Homo sapiens) (P08684 whole entry, looked up): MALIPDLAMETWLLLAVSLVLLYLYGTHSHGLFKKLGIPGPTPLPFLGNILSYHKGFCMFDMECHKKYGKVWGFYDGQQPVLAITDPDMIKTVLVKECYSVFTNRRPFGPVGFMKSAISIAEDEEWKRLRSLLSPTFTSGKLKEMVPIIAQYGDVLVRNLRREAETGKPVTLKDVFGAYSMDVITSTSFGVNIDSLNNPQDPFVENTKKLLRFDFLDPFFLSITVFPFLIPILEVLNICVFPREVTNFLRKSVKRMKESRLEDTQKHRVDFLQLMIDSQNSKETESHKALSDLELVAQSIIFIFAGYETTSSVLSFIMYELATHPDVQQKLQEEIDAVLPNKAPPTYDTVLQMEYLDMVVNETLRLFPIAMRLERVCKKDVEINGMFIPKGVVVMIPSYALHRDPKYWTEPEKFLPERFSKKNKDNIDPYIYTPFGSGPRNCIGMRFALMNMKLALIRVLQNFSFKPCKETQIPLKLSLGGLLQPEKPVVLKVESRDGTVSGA
Chain of Bile acid receptor (Homo sapiens) (Q96RI1 whole entry, looked up): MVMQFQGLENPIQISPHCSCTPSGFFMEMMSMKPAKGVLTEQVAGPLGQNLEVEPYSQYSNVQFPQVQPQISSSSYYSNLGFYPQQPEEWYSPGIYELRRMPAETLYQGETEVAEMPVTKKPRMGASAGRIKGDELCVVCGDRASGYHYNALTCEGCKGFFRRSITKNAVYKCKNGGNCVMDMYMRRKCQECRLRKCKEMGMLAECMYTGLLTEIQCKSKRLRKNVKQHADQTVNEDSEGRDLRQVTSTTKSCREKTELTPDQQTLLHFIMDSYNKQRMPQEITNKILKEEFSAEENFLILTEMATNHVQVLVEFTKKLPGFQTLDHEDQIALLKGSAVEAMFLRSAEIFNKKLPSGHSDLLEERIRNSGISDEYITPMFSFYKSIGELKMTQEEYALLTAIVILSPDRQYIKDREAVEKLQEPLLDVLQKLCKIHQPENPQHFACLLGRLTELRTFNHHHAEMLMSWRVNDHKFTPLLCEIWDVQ
Chain of Glucocorticoid receptor (Homo sapiens) (P04150 whole entry, looked up, the tested form may be a part): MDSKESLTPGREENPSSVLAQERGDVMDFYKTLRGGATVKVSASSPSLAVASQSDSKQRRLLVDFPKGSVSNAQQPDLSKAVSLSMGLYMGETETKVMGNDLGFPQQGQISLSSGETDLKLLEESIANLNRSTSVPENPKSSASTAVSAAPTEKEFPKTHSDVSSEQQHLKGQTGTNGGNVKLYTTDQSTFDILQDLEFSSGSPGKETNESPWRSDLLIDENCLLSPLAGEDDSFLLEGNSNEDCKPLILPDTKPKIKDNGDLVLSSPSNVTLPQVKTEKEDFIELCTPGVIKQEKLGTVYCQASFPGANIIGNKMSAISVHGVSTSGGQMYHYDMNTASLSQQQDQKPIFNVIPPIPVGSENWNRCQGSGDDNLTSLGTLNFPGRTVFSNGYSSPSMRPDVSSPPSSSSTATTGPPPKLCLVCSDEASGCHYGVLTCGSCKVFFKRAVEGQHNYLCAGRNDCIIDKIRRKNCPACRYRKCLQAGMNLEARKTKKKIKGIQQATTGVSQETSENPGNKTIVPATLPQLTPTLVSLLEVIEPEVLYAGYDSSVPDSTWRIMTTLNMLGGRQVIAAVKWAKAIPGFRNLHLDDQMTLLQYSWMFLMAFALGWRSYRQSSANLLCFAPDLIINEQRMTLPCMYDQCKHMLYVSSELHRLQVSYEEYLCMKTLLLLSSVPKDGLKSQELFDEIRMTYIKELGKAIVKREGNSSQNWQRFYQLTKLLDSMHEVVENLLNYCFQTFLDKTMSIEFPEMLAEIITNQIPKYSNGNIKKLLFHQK
Chain of Cytochrome P450 2D6 (Homo sapiens) (P10635 whole entry, looked up): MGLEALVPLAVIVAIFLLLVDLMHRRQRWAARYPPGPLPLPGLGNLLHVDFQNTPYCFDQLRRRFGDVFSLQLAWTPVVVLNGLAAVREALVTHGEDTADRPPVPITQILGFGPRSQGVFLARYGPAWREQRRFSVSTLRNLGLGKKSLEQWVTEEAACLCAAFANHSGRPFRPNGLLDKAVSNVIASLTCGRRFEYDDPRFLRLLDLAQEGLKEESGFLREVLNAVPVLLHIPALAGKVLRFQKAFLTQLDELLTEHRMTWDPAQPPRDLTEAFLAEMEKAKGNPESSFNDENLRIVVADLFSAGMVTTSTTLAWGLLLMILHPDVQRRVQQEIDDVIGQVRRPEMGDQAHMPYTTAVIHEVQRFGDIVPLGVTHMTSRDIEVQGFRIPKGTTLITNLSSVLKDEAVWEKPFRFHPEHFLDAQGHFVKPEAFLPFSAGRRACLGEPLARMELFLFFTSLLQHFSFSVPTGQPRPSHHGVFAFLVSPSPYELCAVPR
Chain of DNA dC->dU-editing enzyme APOBEC-3G (Homo sapiens) (Q9HC16 whole entry, looked up): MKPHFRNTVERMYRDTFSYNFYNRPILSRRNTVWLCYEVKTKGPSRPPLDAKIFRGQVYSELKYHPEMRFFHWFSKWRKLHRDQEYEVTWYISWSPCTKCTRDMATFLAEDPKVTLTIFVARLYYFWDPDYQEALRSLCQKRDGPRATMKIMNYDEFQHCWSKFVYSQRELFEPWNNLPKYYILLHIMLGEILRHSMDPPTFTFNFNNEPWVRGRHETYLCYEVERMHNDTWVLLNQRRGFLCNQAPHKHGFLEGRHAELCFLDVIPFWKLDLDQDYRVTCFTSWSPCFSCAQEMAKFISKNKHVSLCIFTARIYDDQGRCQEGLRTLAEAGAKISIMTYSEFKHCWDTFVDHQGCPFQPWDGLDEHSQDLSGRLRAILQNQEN

For the compound `O=C(O)c1ccccc1C(c1ccc(O)cc1)c1ccc(O)cc1`, in [1], the activation is 7.12% and 7.97%. The result in [2] was inactive. The max response is 0.608% and -3.85% in [3]; -11.1% and 2.2% in assay [4].

Regarding `CCC(C)CCCCC(=O)NC(CCN)C(=O)NC(C(=O)NC(CCN)C(=O)NC1CCNC(=O)C(C(C)O)NC(=O)C(CCN)NC(=O)C(CCN)NC(=O)C(CC(C)C)NC(=O)C(Cc2ccccc2)NC(=O)C(CCN)NC1=O)C(C)O` (centres undefined) ({Octanoyl(6-Me)}-[Dab]T[Dab][Dab][Dab]FL[Dab][Dab]T; lactam 4-C; configuration not given here), the Potency entry in assay [5] and in [6] was “inactive” each time.

For the compound `N=C(N)c1ccc(OCCCOc2ccc(C(=N)N)cc2Br)c(Br)c1`, the Potency in assay [7] was 7.08 µM (active).

In the case of `N[C@@H](C(=O)N[C@@H]1C(=O)N2C(C(=O)O)=C(Cl)CC[C@H]12)c1ccccc1`, the max response in [7] was 3.49%.

Take `O=c1cc(-c2cccc(O)c2)oc2c(O)c(O)ccc12`: the Potency in [8] is 0.1 µM (active); in assay [9], over 46 µM; in assay [10], over 46 µM. The result in [11] and in assay [13] was inactive. The Potency result in [12] was “inactive”.

For `CC1(C)S[C@@H]2[C@H](NC(=O)COc3ccccc3)C(=O)N2[C@H]1C(=O)O`, in assay [14], the result was inactive. Also, the max response in assay [3] was -2.73%.

As to `O=C1CCc2ccccc2O1`, the max response in assay [4] was -0.285%.

In the case of `c1ccc2scnc2c1`, the Potency result in assay [15], in assay [16] and in assay [17] was “inactive” each time.

In the case of `O=S(=O)(O)c1ccccc1`, the Potency result in assay [18] was “inactive”. Also, the outcome in [19] was inactive.

For the compound `COc1cc(/C=C/C(=O)N2CCC=CC2=O)cc(OC)c1OC`, the result in assay [11] was inactive. The Potency entry in assay [5] and in [6] was “inactive” each time.

As for `Cc1cccc(O)c1`, in assay [3], the max response was -4.41% and -2.22%.

As for `CCCCCCCCCCCCC[N+](C)(C)Cc1ccccc1`, the Potency entry in assay [5] and in [6] was “inactive” throughout.

For the compound `Nc1nc(-c2ccc(Cl)c(Cl)c2)c(-c2ccncc2)s1`, the outcome in assay [11] was inactive.

Consider `O[C@@H]([C@H](O)[C@@H](O)CBr)[C@@H](O)CBr`, for which the Potency result in assay [18], in assay [20] and in [17] was “inactive” in each case.

For `CN1CC[C@H](CN2c3ccccc3Sc3ccccc32)C1`, the Potency in assay [8] is 5.01 µM (active); in assay [12], 0.126 µM (active); in [7] it was 18.7 µM (active).

In the case of `CCCCOCCO`, the Potency entry in [15], in assay [18] and in assay [16] was “inactive” each time. For the same compound, the outcome in [19] and in [14] was inactive.

As to `Cc1c(N=C=O)cccc1N=C=O`, the Potency entry in assay [15] and in [20] was “inactive” each time. Further, the activation in assay [1] was -8.11% and -0.971%. Besides, the result in [2] was inactive. Further, the max response in assay [4] was 8.57% and -7.81%.

For the compound `COC(=O)c1ccc(C=O)cc1`, the Potency result in assay [15] and in [17] was “inactive” throughout. The outcome in [19] and in assay [14] was inactive.

In the case of `C1OCOCO1`, the outcome in [19] was inactive. In addition, the Potency result in assay [20] was “inactive”. For the same compound, the Potency in [16] is 66.8 µM (active). For the same compound, the max response in assay [3] was -0.344%; in assay [4] it was -3.72%.

For the origin of these results see PubChem BioAssay (NCATS).
